Assay results from PubChem BioAssay (NCI).
Values joined by “and” are separate entries in the source; they are usually repeats but may differ in a detail not shown here. Equal values may be shown once. The panel holds about 83,000 compounds, 20% with a hit somewhere; the sample as a whole holds those more often.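 Plates (96-well) were seeded with cells, treated with compound at one concentration, and incubated for 48 hours before percent growth was determined.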 Active and inactive are the calls of the source. How the source made its calls: active means growth percent below 10; inactive means the rest.

The compounds below were run on MDA-MB-468 breast (assay: NCI-60 one-dose screen, 48 h (100 = growth as untreated, 0 = no growth, -100 = all killed)). Conditions: 10 µM unless noted.

Row | Compound | growth
1 | CC(=O)O[C@H]1CC[C@H]2[C@@H]3CC=C4c5nc(-c6ccccc6)sc5CC[C@]4(C)[C@H]3CC[C@]12C | 57.2% (inactive)
2 | COC(=O)[C@H]1[C@@H](O)[C@@]2(O)c3c(OC)cc(OC)cc3O[C@@]2(c2ccc(OC)cc2)[C@@H]1c1ccccc1 | -16.5% (active)
3 | [Br][Pb]([c]1ccccc1)([c]1ccccc1)[c]1ccccc1 | -88.2% (active)
4 | O=S(=O)(Cl)c1ccccc1 (tested in a mixture with another compound) | 98.6% (inactive)
5 | NC(=Nc1ccccc1)N[N+](=O)[O-] | 92.2% (inactive)
6 | CC(N)Cc1ccc(O)cc1 (stereo not given) | 107% (inactive)
7 | O=C1NC(=O)C(CN2C(=O)C3(c4ccccc42)[C@H](Cl)C(=O)N3c2ccccc2)C(=O)N1 (stereo not given in full) | -23.1% (active)
8 | CC(=O)O[C@H]1C(=O)[C@@]2(C)[C@H]([C@H](OC(=O)c3ccccc3)[C@]3(O)C[C@H](OC(=O)[C@H](OC(=O)OCC4COC(C)(C)O4)[C@@H](NC(=O)c4ccccc4)c4ccccc4)C(C)=C1C3(C)C)[C@]1(OC(C)=O)CO[C@@H]1C[C@@H]2O (stereo not given in full) | 2.65% (active)
9 | CC1(C)N=C(N)N=C(N)N1c1ccc(CCC(=O)Nc2ccc(S(=O)(=O)F)cc2)cc1 | 46.3% (inactive)
10 | [Cl][Hg][c]1cc(Br)cc(Br)c1 | 7.71% (active)
11 | CC1=C(CN)C2=C(C)C3(CC3)[C@@](C)(O)C(=O)C2=C1 | 73.2% (inactive)
12 | C#Cc1ccc2c(c1)C(c1ccccc1)=NCC(=O)N2C | 20.8% (inactive)
13 | CC(=O)/C=C/c1ccc2c(c1)OCO2 | 96.6% (inactive)
14 | O=C(CCCN1CCC2(CC1)C(=O)NCN2c1ccccc1)c1ccc(F)cc1 | 103% (inactive) and 32.6% (inactive)
15 | COc1cc(C=Nc2cc(Cl)cc(Cl)c2)ccc1N(CCCl)CCCl | 36.3% (inactive)
16 | CCCc1cc(O)c2c3c(c(=O)oc2c1)CN(C)CC3 | -3.7% (active)
17 | O=[N+]([O-])c1ccc(OCc2ccc(S(=O)(=O)F)c(Cl)c2)c(Cl)c1 | 121% (inactive)
18 | CCOC(=O)[C@@H](C)C[C@H](Cc1ccccc1)NC(=O)c1nc([C@@H](C[C@H](C(C)C)N(C)C(=O)[C@@H](NC(=O)[C@H]2CCCCN2C)C(C)C)OC(C)=O)sc1CCOCc1ccccc1 | -48.6% (active)
19 | C[C@]12CC[C@H]3[C@@H](CC4SC(N)=NC45C/C(=N/NC(N)=O)CC[C@]35C)[C@@H]1CCC2=O (stereo not given in full) | -46.2% (active)
20 | NC(=S)c1cn(C2OC(CO)C(O)C2O)c2ncnc(N)c12 (stereo not given) | -43.2% (active)

Row | Compound | growth
21 | Nc1ccc2c(c1)Cc1cc(N)ccc1-2 | 67.3% (inactive)
22 | O=[N+]([O-])c1cc([N+](=O)[O-])c(Cl)cc1Cl | -73.8% (active)
23 | C=CC1CN2CCC1CC2C(O)c1ccnc2ccccc12 (stereo not given) | 107% (inactive)
24 | N#CC(N)c1ccccc1 (stereo not given) | 98.9% (inactive)
25 | COc1cc(C2CC(=O)Nc3nc(N)[se]c32)c(OC)c2c1OCO2 (stereo not given) | 109% (inactive)
26 | O=[N+]([O-])/C=C\c1ccc(Cl)c(Cl)c1 | 12.4% (inactive)
27 | CC(C)(C)N1CC1C#N (stereo not given) | 97% (inactive)
28 | CO[C@@H]([CH2][Hg][S]C#N)[C@@H]([CH2][Hg][S]C#N)OC | 98.3% (inactive)
29 | C#CC1(O)CCC2(C)C(CCC3C4CCC(=O)C4(C)CCC32)C1 (stereo not given) | 86.3% (inactive)
30 | CC1(C)N=C(N)N=C(N)N1c1ccc(CCCCc2ccc(S(=O)(=O)F)cc2)cc1 | -3.5% (active)
31 | COP(=S)(OC)Oc1ccc(SC)c(C)c1 | 108% (inactive)
32 | CC(=O)O[C@@H]1CC[C@]2(C)[C@H]3CC[C@]4(C)C(=O)CC[C@H]4[C@@H]3C[C@@H]3SC(N)=N[C@@]32C1 | 29.6% (inactive)
33 | N#C[S-].[Au+].c1ccc(CN2[CH-]N(Cc3ccccc3)C(c3ccccc3)=C2c2ccccc2)cc1 | -3.8% (active)
34 | O=C(O)c1ccc(=O)[nH]c1 | 95.8% (inactive) and 102% (inactive)
35 | C[Se]/C=C1/C(=O)N(c2c(Cl)cccc2Cl)c2ccccc21 | -6.67% (active)
36 | S=P(N1CCCCCC1)(N1CC1)N1CC1 | 105% (inactive)
37 | C1CCC([PH+](C2CCCCC2)C2CCCCC2[PH+](C2CCCCC2)C2CCCCC2)CC1.[Au].[CH-]1CCCCC1CC1CCCC[N-]1 (stereo not given) | -61.8% (active)
38 | N#CC1c2ccccc2C=CN1C(=O)c1ccc(N(CCCl)CCCl)cc1 (stereo not given) | 79.7% (inactive)
39 | CC1=C(CCCOC(=O)[C@H](N)CC(C)C)C2=C(C)C3(CC3)[C@@](C)(O)C(=O)C2=C1 | -61.5% (active)
40 | C=C1[C@@H](C)[C@H]2[C@H](Cc3ccccc3)NC(=O)[C@]23[C@@H](O)/C=C/[C@@](C)(O)C(=O)[C@@H](C)C/C=C/[C@H]3[C@@H]1O | -39% (active)
